# Results filed as inconclusive are left out. A call without a number means that no potency is given here. Active and inactive are the calls of the source. Calls follow the shape of the dose curve; as a rule, active = well fitted curve in the direction sought with a large enough effect; inconclusive = small, poorly fitted or top-dose-only effect, or another doubt; inactive = no such curve, though single readings can be large; an effect the other way counts as inactive or inconclusive.
# What was measured:
# [1] = qHTS for inhibitors of adenylyl cyclases using a fission yeast platform: a pilot screen against the NCATS LOPAC library (AID 1347410)
# Summary of the method: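 Read-out: fbp1-GFP fluorescence by laser scanning cytometry (488 nm laser), a gain of signal when AC/cAMP-PKA signalling is inhibited. Strain CHP2027 expressing AC9, GNAS and PDE4D2; compounds at up to 57 µM; 18 h, 30C.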
# [2] = target: Calcium and integrin-binding protein 1 (Homo sapiens) (UniProt Q99828); experiment: Validation qHTS for Identification of Calcium Integrin Binding protein 1 (CIB1) Competitor (AID 1508618)
# Sequence of Calcium and integrin-binding protein 1 (Homo sapiens) (Q99828 whole entry, looked up): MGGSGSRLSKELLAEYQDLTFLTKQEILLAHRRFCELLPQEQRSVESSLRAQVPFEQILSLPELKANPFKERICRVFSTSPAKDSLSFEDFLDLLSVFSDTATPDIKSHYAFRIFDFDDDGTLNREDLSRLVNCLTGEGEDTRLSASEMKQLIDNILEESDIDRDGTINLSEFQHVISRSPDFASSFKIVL
# Summary of the method: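 In this qHTS validation, the LOPAC set (up to 114 uM) was tested for blocking CIB1 binding to a fluorescein-tagged alphaIIb peptide, with FP detection at 480/540 nm.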
# [3] = target: Calcium and integrin-binding protein 1 (Homo sapiens) (UniProt Q99828); experiment: Primary qHTS for Identification of Calcium Integrin Binding Protein 1 (CIB1) Competitor (AID 1508620);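 also: GST tagged CIB1 binding a fluorescein labelled alphaIIb integrin peptide tracer; top concentration of the series differs between compounds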
# Summary of the method: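 Fluorescence polarization competition: CIB1-GST (1 uM final) preincubated with compound 15 min at room temperature, then FITC-labeled alphaIIb peptide (100 nM final) added for another 15 min. Polarization read at Ex 480/Em 540.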
# [4] = qHTS to identify inhibitors of the type 1 interferon - major histocompatibility complex class I in skeletal muscle: primary screen against the NCATS Mechanism Interrogation Plate v5.0 (MIPE) Libary (AID 1347411); also: nearly all actives have a fitted effect of over 65% in size
# Summary of the method: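 Seed engineered human myoblasts (HLA-B HiBit) in medium without dexamethasone containing 4 ng/ml IFN-beta; after 1 hr add compound titrations (top 46 uM final). Incubate 24 hrs at 37 C, lyse 10 min with HiBiT reagent, read luminescence.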
# [5] = target: Protein phosphatase 1D (Homo sapiens) (UniProt O15297); experiment: RapidFire Mass Spectrometry qHTS Assay for Modulators of WT P53-Induced Phosphatase 1 (WIP1) (AID 1347424);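 also: amount of dephosphorylated VEPPL-S-QETFS peptide product formed by WIP1; series mostly up to about 63 µM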
# Sequence of Protein phosphatase 1D (Homo sapiens) (O15297 whole entry, looked up): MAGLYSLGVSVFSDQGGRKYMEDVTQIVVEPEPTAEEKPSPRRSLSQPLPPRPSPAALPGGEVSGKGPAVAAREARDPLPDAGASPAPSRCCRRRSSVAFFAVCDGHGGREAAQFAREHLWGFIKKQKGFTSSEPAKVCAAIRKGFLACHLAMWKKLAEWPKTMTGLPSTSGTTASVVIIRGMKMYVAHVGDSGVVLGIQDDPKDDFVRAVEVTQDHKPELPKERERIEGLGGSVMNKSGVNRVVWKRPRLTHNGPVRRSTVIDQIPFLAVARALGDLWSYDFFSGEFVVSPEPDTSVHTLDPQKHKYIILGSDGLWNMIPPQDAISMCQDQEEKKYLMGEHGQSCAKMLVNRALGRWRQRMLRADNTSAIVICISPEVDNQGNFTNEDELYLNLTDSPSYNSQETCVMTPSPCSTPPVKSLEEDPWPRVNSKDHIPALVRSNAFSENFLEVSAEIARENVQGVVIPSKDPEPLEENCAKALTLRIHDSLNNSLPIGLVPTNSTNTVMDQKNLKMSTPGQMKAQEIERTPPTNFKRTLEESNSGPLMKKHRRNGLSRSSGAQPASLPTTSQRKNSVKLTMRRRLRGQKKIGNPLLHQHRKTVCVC
# Summary of the method: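 Mass-spectrometric measurement of dephosphorylated peptide after a 5 min room-temperature reaction of 10 nM WIP1 with 2 uM phosphopeptide, following 1 h compound preincubation in 30 mM MgCl2 buffer.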
# [6] = target: Protein phosphatase 1D (Homo sapiens) (UniProt O15297); experiment: Rhodamine-PBP qHTS Assay for Modulators of WT P53-Induced Phosphatase 1 (WIP1) (AID 1347425)
# Summary of the method: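 Steps: enzyme with Rh-PBP sensor and compounds, room-temperature incubation of 1 hr, baseline read, addition of VEPPL-pS-QETFS (10 uM final), kinetic fluorescence reads at 525/598 nm. Activity equals final minus baseline signal.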
# [7] = Primary qHTS for inhibitors of La Crosse Virus (LACV) - induced cell death in SH-SY5Y cells (AID 1508616);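 also: top concentration of the series differs between compounds; higher means more rescue of cells from virus-induced death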
# Summary of the method: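 SH-SY5Y, 6000 cells/well; cpd via pin tool in DMSO; LACV 0.01 MOI; 6 d 37C 5% CO2; ATPLite, 5 min RT; luminescence normalized to ±virus DMSO controls.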
# [8] = Validation qHTS assay for inhibitors of Activation Induced Cytidine Deaminase (AID): UDG Counterscreen signal (AID 1347427)
# Summary of the method: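 Fluorescence at 560 nm excitation, 665 nm emission reports UDG signal after 250 mM NaOH (2x) addition and 30 min. Enzymes (AID 1 uM, UDG 2 U/mL, at 4/3x) preincubated 10 min with compound, then 4 h with 4x 250 nM DJC20/DJC23 substrate at room temperature.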
# [9] = target: Single-stranded DNA cytosine deaminase (Homo sapiens) (UniProt Q9GZX7); experiment: Validation qHTS assay for inhibitors of Activation Induced Cytidine Deaminase (AID): AID signal (AID 1347429)
# Sequence of Single-stranded DNA cytosine deaminase (Homo sapiens) (Q9GZX7 whole entry, looked up): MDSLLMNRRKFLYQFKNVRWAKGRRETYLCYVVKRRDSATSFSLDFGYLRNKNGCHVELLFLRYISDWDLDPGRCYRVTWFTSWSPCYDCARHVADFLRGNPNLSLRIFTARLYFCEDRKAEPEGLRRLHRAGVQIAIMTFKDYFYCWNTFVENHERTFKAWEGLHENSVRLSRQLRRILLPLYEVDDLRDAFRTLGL
# Summary of the method: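 Steps: dispense AID with UDG; pin-transfer compound up to 114 uM final; add DJC20/DJC23 substrate and hold 4 hr at room temperature; add NaOH, hold 30 min; read FRET signal (540/590 nm).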
compound,measurement,setting,value
O=[N+]([O-])c1ccc(CNc2nc(NCc3cccc(C(F)(F)F)c3)nc3nc[nH]c23)cc1,outcome,[1],inactive
same,outcome,[2],inactive
same,Potency,[3],inactive
O=C(CCSCc1ccco1)NNC(=O)N1Cc2ccccc2Oc2ccc(Cl)cc21,outcome,[1],inactive
same,outcome,[2],inactive
CC(C)(NS(=O)(=O)c1ccc(Oc2ccc(F)cc2)cc1)C(=O)NO,outcome,[1],inactive
same,outcome,[2],inactive
O=c1cc(-c2ccccc2)oc2c(O)c(O)ccc12,outcome,[1],inactive
same,outcome,[2],inactive
O=C(NOCC1CC1)c1cc(Br)c(F)c(F)c1Nc1ccc(I)cc1Cl,outcome,[1],inactive
same,outcome,[2],inactive
C=CCc1cccc(/C=N/NC(=O)CN2CCN(Cc3ccccc3)CC2)c1O,Potency,[4],inactive
NS(=O)(=O)c1ccc(-n2nc(C(F)(F)F)cc2-c2ccc(Cl)cc2)cc1,outcome,[1],inactive
same,outcome,[2],inactive
same,Potency,[3],inactive
COC(=O)C1=C(C)NC(C)=C(C(=O)OC)C1c1cccc(NC(=O)NCCCN2CCC(c3cccc(OC)c3)CC2)c1,outcome,[1],inactive
same,outcome,[2],inactive
same,Potency,[3],inactive
COc1ccc(/C=C/c2nc(NCCCN(C)C)c3ccccc3n2)cc1,outcome,[1],inactive
same,outcome,[2],inactive
Nc1nc(OCC2CCCCC2)c2[nH]cnc2n1,outcome,[1],inactive
same,outcome,[2],inactive
O=C(Nc1ccncc1)c1cc([N+](=O)[O-])ccc1Cl,outcome,[1],inactive
same,outcome,[2],inactive
CN[C@H](CC(C)C)C(=O)N[C@H]1C(=O)N[C@@H](CC(N)=O)C(=O)N[C@H]2C(=O)N[C@H]3C(=O)N[C@H](C(=O)N[C@H](C(=O)O)c4cc(O)cc(O)c4-c4cc3ccc4O)[C@H](O)c3ccc(c(Cl)c3)Oc3cc2cc(c3O[C@@H]2O[C@H](CO)[C@@H](O)[C@H](O)[C@H]2O[C@H]2C[C@](C)(N)[C@H](O)[C@H](C)O2)Oc2ccc(cc2Cl)[C@H]1O,outcome,[1],inactive
same,outcome,[2],inactive
COCCOc1cc2nc[nH]c(=O)c2cc1OCCOC,outcome,[1],inactive
same,outcome,[2],inactive
Nc1nc2ccc(Cl)cc2n2c(-c3ccccc3)nnc12,outcome,[1],inactive
same,outcome,[2],inactive
O=C1NC(O)=NC1(c1ccccc1)c1ccccc1,outcome,[1],inactive
same,outcome,[2],inactive
CC[C@H]1OC(=O)[C@H](C)[C@@H](O[C@H]2C[C@@](C)(OC)[C@@H](O)[C@H](C)O2)[C@H](C)[C@@H](O[C@@H]2O[C@H](C)C[C@H](N(C)C)[C@H]2O)[C@](C)(O)C[C@@H](C)C(=O)[C@H](C)[C@@H](O)[C@]1(C)O,Potency,[4],inactive
N[C@H](CCCP(=O)(O)O)C(=O)O,outcome,[1],inactive
same,outcome,[2],inactive
S=c1[nH]c(-c2ccccc2)cn1-c1ccccc1,outcome,[1],inactive
same,outcome,[2],inactive
COc1cc(OC)cc(-c2cc3cnc(N)nc3nc2NC(=O)NC(C)(C)C)c1,outcome,[1],inactive
same,outcome,[2],inactive
CCCCCCCCCCCCCCCCCCN(CCCCCCCCCCCCCCCCCC)CCCN(CCO)CCO,outcome,[1],inactive
same,outcome,[2],inactive
COc1ccccc1CN[C@@H]1CCCN[C@@H]1c1ccccc1,outcome,[1],inactive
same,outcome,[2],inactive
CCNc1nc2c(ncn2[C@H]2C[C@H](O)[C@@H](CO)O2)c(=O)[nH]1,outcome,[1],inactive
same,outcome,[2],inactive
same,Potency,[3],inactive
NCCO,Potency,[5],inactive
same,outcome,[6],inactive
same,Potency,[7],inactive
same,Potency,[3],inactive
N#C/C(=C\c1ccc(O)c(O)c1)C(=O)NCc1ccccc1,Potency,[4],inactive
same,Potency,[8],inactive
same,Potency,[9],inactive
CC1(C)[C@@H](O)CC[C@]2(C)[C@H]3C(=O)C=C4[C@@H]5C[C@@](C)(C(=O)O)CC[C@]5(C)CC[C@@]4(C)[C@]3(C)CC[C@@H]12,Potency,[4],inactive
same,Potency,[3],inactive
CCN1/C(=C/C(C)=O)Sc2ccc(OC)cc21,Potency,[4],inactive
same,Potency,[9],inactive
same,Potency,[7],inactive
same,outcome,[2],inactive

# Reference: PubChem BioAssay (NCATS)
